# About 83,000 compounds went through this panel and 20% of them were active in at least one assay; those are over-represented in the sample as a whole.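 Values shown are percent growth following 48 h exposure of cells in 96-well plates to a single concentration of compound; below 10 was considered active.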 Unmarked numbers belong to inactive results. Active and inactive are the calls of the source.
# Columns and labels:
# Assay in all cases: NCI-60 one-dose screen, 48 h (100 = growth as untreated, 0 = no growth, -100 = all killed)
# Conditions in all cases: 10 µM unless noted
# [1] = system: NCI-H23 lung
# [2] = system: NCI-H226 lung
# [3] = system: NCI-H322M lung
# [4] = system: HOP-62 NSCLC
# [5] = system: NCI-H460 lung
# [6] = system: HOP-92 NSCLC
# [7] = system: NCI-H522 lung
# [8] = system: A549/ATCC NSCLC
# [9] = system: 786-0 renal
# [10] = system: COLO 205 colon
# [11] = system: DU-145 prostate
# [12] = system: K-562 leukemia
# [13] = system: MALME-3M melanoma
# [14] = system: MDA-MB-231 breast
# [15] = system: RXF 393 renal
# [16] = system: SF-268 CNS
# [17] = system: SF-295 CNS
# [18] = system: SF-539 CNS
# [19] = system: UACC-257 melanoma
# [20] = system: M14 melanoma
SMILES,growth [1],growth [2],growth [3],growth [4],growth [5],growth [6],growth [7],growth [8],growth [9],growth [10],growth [11],growth [12],growth [13],growth [14],growth [15],growth [16],growth [17],growth [18],growth [19],growth [20]
COc1cc(C(=O)/C=C/c2sc(Cl)nc2Cl)cc(OC)c1OC,33.9%,80.5%,85.4%,85%,83.9%,51.4%,33.6%,90.6%,79.2%,-19.7% (active),43.5%,3.23% (active),-35.1% (active),31.7%,-28.9% (active),61.5%,92.8%,-11.9% (active),70.8%,42.3%
COc1cc(-c2nc3sccn3c2-c2ccnc(NCCCNS(=O)(=O)c3ccc(F)cc3)n2)ccc1F,52.6%,52.1%,102%,90.2%,79.5%,79.4%,47.7%,83.2%,96.7%,56.9%,76.1%,38.2%,75.1%,86.1%,71.6%,74.2%,57.1%,95.6%,77.8%,53.6%
Cc1cc(O)c(C2=NN(c3ccc(S(N)(=O)=O)cc3)C(/C=C/c3ccccc3)C2)cc1Cl (stereo not given),22.3%,33.7%,57.5%,17.6%,35.3%,29.6%,31.9%,46.6%,7.75% (active),65.2%,36.4%,31.2%,24.6%,47.7%,30%,24.1%,38.5%,13.4%,64.6%,29.8%
CCOC(=O)Nc1ccc(-c2nc(-c3cccc(OCCN4CCOCC4)c3)c(-c3ccnc(Br)c3)[nH]2)cc1,47.3%,56.3%,58%,50.8%,54.1%,54.1%,52%,54.2%,-5.12% (active),48.2%,67.2%,1.64% (active),40.3%,46.2%,-25.9% (active),62.3%,-53.9% (active),23.4%,60%,57.4%
COc1ccc2sc3c(NCCO)nc4ccccc4c3c(=O)c2c1,96.7%,98.6%,97.6%,96.2%,107%,96%,82.1%,98.1%,103%,111%,106%,76.7%,104%,85.3%,104%,100%,100%,86.1%,109%,104%
COc1ccc2nc(NC(=O)c3cccnc3Nc3ccc(S(N)(=O)=O)cc3)sc2c1,105%,95.5%,89.8%,109%,98.9%,84.9%,95.5%,93.5%,78.3%,159%,105%,70.9%,103%,106%,113%,82.6%,92.8%,100%,113%,113%
Nc1ccc(Sc2ccc([N+](=O)[O-])c3nonc23)cc1,95.8%,96.5%,101%,92.2%,96.7%,103%,2.03% (active),89.8%,93.5%,40.6%,97.3%,26.7%,57%,92.4%,104%,98%,96.9%,91.9%,86.9%,88.7%
COC(=O)/C=C1\S/C(=N\Nc2ccc([N+](=O)[O-])cc2[N+](=O)[O-])N(C2CCCCC2)C1=O,60%,80.7%,99.3%,86.8%,35.1%,8.36% (active),43.6%,87.6%,61.1%,42.5%,44.2%,17.8%,87.5%,59.8%,62%,71%,77.1%,69.2%,80.1%,78.1%
Cc1ccc(C(=O)N/N=C/c2cccc([N+](=O)[O-])c2)cn1,101%,90%,97.1%,98.7%,106%,91.4%,84.8%,92.1%,31.4%,112%,100%,101%,114%,95.6%,110%,110%,107%,98.6%,95.6%,112%
C/C(=C\C(=O)c1ccc(Cl)cc1)c1ccc(Cl)cc1,83.9%,90.9%,84.9%,88.1%,100%,72.8%,87.8%,95.2%,108%,97.5%,113%,106%,97.5%,89.8%,106%,96.4%,109%,104%,98.4%,104%
Cc1ccc(C(=O)NN2C(=O)CSC2c2cccc([N+](=O)[O-])c2)cn1 (stereo not given),93.2%,95.6%,104%,93%,108%,81.3%,109%,92.9%,106%,105%,107%,98.9%,111%,96.6%,82.8%,104%,99.4%,106%,75.8%,96.4%
Cc1ccc(S(=O)(=O)N/N=C/C2(c3ccccc3)CC2)cc1,101%,113%,111%,99%,95.1%,90.5%,105%,82%,112%,116%,114%,97.8%,110%,102%,94.4%,111%,94.7%,114%,99.7%,115%
CC1=NN(c2ccc(S(=O)(=O)O)cc2)C(=O)C1N=Nc1ccc(-c2ccc(N=Nc3ccc(OS(=O)(=O)c4ccc(C)cc4)cc3)c(S(=O)(=O)O)c2)cc1 (stereo not given),87.4%,85.7%,93.4%,93.7%,96%,41.1%,77.8%,99%,90.3%,102%,107%,94.4%,108%,97.1%,61.7%,100%,77.5%,85.1%,104%,103%
COc1ccc(-c2cc3c4c(nc5ccccc5c4c2)CC(c2cc(OC)c(OC)c(OC)c2)O3)cc1 (stereo not given),54.2%,-12.5% (active),54.2%,34.7%,12.8%,-7.6% (active),55.6%,64.7%,-56.1% (active),67.5%,35.4%,40.9%,20.8%,19.6%,-0.548% (active),44.4%,42%,-16% (active),46.3%,57.5%
O=C(CCN1C(=O)/C(=C/c2ccc(O)cc2)SC1=S)Nc1ccccc1,91.9%,90.9%,95%,85.9%,106%,89.6%,80.1%,93.3%,105%,125%,110%,81.8%,95.4%,91.1%,103%,93.5%,91%,97.8%,104%,97.4%
O=c1c2cc(F)ccc2sc2c(NCCCNCCO)nc3ccc(F)cc3c12,82.5%,84.8%,79.4%,71.5%,-32.8% (active),4.67% (active),60.9%,64.7%,64.1%,23.3%,37.4%,-33.5% (active),85.5%,-7.79% (active),63%,51.8%,98.6%,63.9%,94%,8.53% (active)
CNC(C)[C@H]1CCC2C3CCC4C[C@@H](N(C)C(=O)c5ccccc5)CC[C@]4(C)C3CC[C@@]21C (stereo not given in full),40.9%,80.3%,12.6%,38.4%,-7.41% (active),19.2%,69.5%,39.9%,40.1%,-79.3% (active),61.4%,-2.77% (active),-42.1% (active),-1.29% (active),-67% (active),-9.75% (active),24.3%,-61.2% (active),-12.6% (active),-36.6% (active)
CC(=O)CC[C@H]1C(=O)N[C@@H](C(C)C)C(=O)N[C@@H](Cc2cc(O)cc(F)c2)C(=O)N2CCC[C@H](N2)C(=O)O[C@H](/C(C)=C/C=C/C(=O)OC(C)(C)C)C/C=C/C=C/[C@H](O)[C@H](C)[C@H]1O,42.2%,76.8%,69.2%,44.9%,13.3%,55.2%,43.8%,49.9%,36.2%,51.7%,42.6%,21.6%,73.6%,47.5%,-5.28% (active),54.4%,50.2%,66.8%,53%,54.9%
COc1cc(OCc2cccc(-c3ccc(C(O)c4nccs4)cc3)c2C)cc(OC)c1CNCCNC(C)=O (stereo not given),98.1%,96.2%,99.1%,108%,101%,81.8%,101%,96.3%,102%,104%,111%,77.2%,86%,101%,107%,97.5%,103%,101%,99%,99.6%
CCOC(=O)C1=C(N)Oc2c(sc3c(C)cccc23)C1c1ccc(OC)cc1 (stereo not given),46.4%,55.2%,50.9%,34.4%,21.9%,66.1%,17.1%,42.7%,49.3%,118%,50.5%,10.5%,43.9%,46.3%,29.8%,51%,19.4%,15.4%,46.8%,21.7%
Cc1ccc2c(-c3cc(-c4ccccc4)nc(N)c3C#N)cc(=O)oc2c1,102%,95.9%,96.6%,88.3%,101%,92.3%,68.1%,92%,92.2%,108%,107%,108%,94.8%,101%,110%,99.1%,109%,94.7%,101%,108%
CC(=O)CC(c1cccs1)c1c(-c2ccccc2)[nH]c2ccccc12 (stereo not given),66%,84.3%,91.4%,89.5%,98.4%,72.6%,80.6%,91.3%,98.9%,107%,103%,77.2%,104%,86.9%,99.9%,85.6%,80.4%,98.9%,103%,94.5%
c1ccc2cc(C[n+]3ccn(CCCCCCCCCCCCn4cc[n+](Cc5ccc6ccccc6c5)c4)c3)ccc2c1,-80.3% (active),-42.1% (active),-18.4% (active),-58% (active),-69.9% (active),-68.2% (active),-74.2% (active),-74.2% (active),1.28% (active),-67.5% (active),-46.5% (active),-59% (active),-76.7% (active),-74% (active),-52.2% (active),-79.5% (active),-40.3% (active),-78.6% (active),-67.5% (active),-44.9% (active)
NS(=O)(=O)c1ccc(-n2nc(C(=O)N/N=C\c3ccc(F)cc3)cc2-c2ccc(Br)cc2)cc1,83.9%,81.9%,94.3%,65.3%,84.1%,67.8%,54.2%,74.3%,106%,83.1%,93.4%,18%,68.3%,85.3%,77.8%,82.2%,74.6%,89.7%,86.1%,79.7%
CC(=O)OC[C@H]1OC(Sc2sc(C(=O)c3ccc(C)cc3)c(N)c2-c2nc3ccccc3s2)[C@H](OC(C)=O)[C@@H](OC(C)=O)[C@@H]1OC(C)=O (stereo not given in full),56.1%,30.3%,81.3%,61.5%,43.7%,58.8%,82.1%,81.9%,47.4%,92.2%,42.1%,68.4%,43.9%,30%,53.5%,71%,73.6%,28.2%,79.3%,65.7%
Cc1ccc(/C=C2\Oc3ccc(O)c(O)c3C2=O)cc1,36.6%,62.2%,58%,44.8%,43.4%,35.9%,13.6%,73.1%,52.5%,107%,46.1%,19.2%,66.1%,56.1%,27.4%,37.5%,54%,32.7%,96.6%,56.1%
COc1cccc(-c2nc(-c3ccc(NS(=O)(=O)c4ccccc4)cc3)[nH]c2-c2ccnc(Br)c2)c1,25.8%,37.3%,32.4%,26.5%,16.7%,24.5%,20.7%,29%,20%,35.5%,44.3%,5.37% (active),40.2%,30.1%,-24.5% (active),31.4%,3.83% (active),36.6%,48.7%,27.1%
O=C(CSc1nccc(Nc2ccc(S(=O)(=O)Nc3nccs3)cc2)n1)c1ccc(C(F)(F)F)cc1,88.1%,89.2%,106%,113%,107%,90.8%,84.4%,99.6%,99.7%,112%,114%,114%,102%,120%,95.5%,110%,96.7%,95.7%,99.3%,100%
NC[C@@H]1O[C@H](O[C@@H]2[C@@H](CO)OC(O[C@@H]3[C@@H](O)[C@H](N)C[C@H](N)[C@H]3OC3O[C@H](CN)[C@@H](O)[C@H](O)[C@H]3N)[C@@H]2O)[C@H](N)[C@@H](O)[C@@H]1O (stereo not given in full),100%,109%,120%,115%,105%,125%,111%,105%,101%,115%,112%,113%,105%,104%,114%,113%,107%,89.3%,106%,104%
COc1ccc(OC)c(/C=C/C(=O)N/N=C/c2ccccc2)c1,65.1%,86.6%,79.6%,67.3%,13.5%,76.6%,-15.3% (active),48.4%,54.3%,42.8%,72.5%,21.2%,59%,71.8%,45.4%,60.7%,48.5%,51.8%,51.3%,27.8%
